Reference: the supplement of paper PMC6555819

System: RARb homodimer (NR concentration 270 nM)
Test: PBM binding z-score (relative to random genomic background probes); higher = stronger binding; sequences stand for … in GC…GCGATTGACAGCGTAGAATGAAGG
Outline: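 Scanned fluorescence from custom Agilent 4×180K protein-binding microarrays was regression-normalized. Binding z-scores use random background probes as reference. Ligand-free nuclear receptor dimers were incubated on the arrays for 1 h and detected with antibodies against each partner (one per run).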

**Q.** Which PBM binding z-score does the source give for GCTCGGAGGACAAGGTCAGAGGTTTGTCCGTAGA here?
**A.** The PBM binding z-score was 3.27.

**Q.** How did the PBM binding z-score turn out when GGAACGAGGGCATTCAAGTTGATAGCATGGCGAT was run?
**A.** Its PBM binding z-score is 0.771.

**Q.** CGTTACGGGTCACGAGGTTATAGCACGACGAGCG was tested. Which PBM binding z-score did it give?
**A.** Its PBM binding z-score is 3.99.

**Q.** For AGTCAAAGTTCACTAGGTACCGTAAGATTCAGCT, which PBM binding z-score is on record?
**A.** The PBM binding z-score was 3.6.

**Q.** GGAACGAGGGCAATCGAGTTGATAGCATGGCGAT was tested. Which PBM binding z-score did it give?
**A.** The PBM binding z-score was 0.554.

**Q.** With GGAGCGAGGGCATTCGAGTTGATAGCATGGCGAT as the sequence, how does the PBM binding z-score read?
**A.** Its PBM binding z-score is 0.497.

**Q.** With CTCGAAAGGACGTGCTCAGGTGAGTATACCAAAC as the sequence, how does the PBM binding z-score read?
**A.** The PBM binding z-score was 0.589.

**Q.** Which PBM binding z-score does the source give for TCTCGGAGCACACGAAAGGTCAGAGCTCGACATC here?
**A.** Its PBM binding z-score is 4.06.

**Q.** With TTACCAAGGTGAGCTGATGTCGTTGATCCAACTC as the sequence, how does the PBM binding z-score read?
**A.** The PBM binding z-score was 0.273.

**Q.** For TTTAGTTGGTCACGGAGGTCACACACGACGGGTA, which PBM binding z-score is on record?
**A.** Its PBM binding z-score is 4.52.

**Q.** Which PBM binding z-score does the source give for TCTAATTGGTCACGGAGGTCACACACGACGGGTA here?
**A.** Its PBM binding z-score is 4.68.

**Q.** How did the PBM binding z-score turn out when TCGAGTAGGTTAGGGACATTCAGAATGGCGTCGA was run?
**A.** Its PBM binding z-score is 0.458.

**Q.** With TCTAGTTGGTCACAGGTCACACACTCGAAATGCG as the sequence, how does the PBM binding z-score read?
**A.** The PBM binding z-score was 3.55.

**Q.** TCTATTAGTTGATTAGGTCAACCGAAACAGCGGA was tested. Which PBM binding z-score did it give?
**A.** Its PBM binding z-score is 3.09.

**Q.** Which PBM binding z-score does the source give for CGAACTAGGTCATCCAGGACAGTGGATACATTGA here?
**A.** The PBM binding z-score was 3.05.

**Q.** How did the PBM binding z-score turn out when TCGAGTAGGTTAAGGGCATTCAGAATGGCGTCGA was run?
**A.** The PBM binding z-score was 1.47.

**Q.** With CGTCCAAGGTCAGAAAGGTCAGTGAATGCCGAGT as the sequence, how does the PBM binding z-score read?
**A.** The PBM binding z-score was 5.58.

**Q.** With AGAATGAGGTTATTAAGATCAGGAAATTGCGGTC as the sequence, how does the PBM binding z-score read?
**A.** Its PBM binding z-score is 0.491.

**Q.** Which PBM binding z-score does the source give for CAAACTAGGTCATTGACAGGACAGTGAATAGTAA here?
**A.** The PBM binding z-score was 2.83.

**Q.** For TCTGCTCGGTCAACGATGGTCAGCTAATCTGCTA, which PBM binding z-score is on record?
**A.** Its PBM binding z-score is 1.65.

**Q.** For CCGACTGGTGCAAGGTTACCATAACGCACAGCCA, which PBM binding z-score is on record?
**A.** Its PBM binding z-score is 0.979.

**Q.** Which PBM binding z-score does the source give for GCTGCTAGGTCAACTGATGGTCAGCTTAAGCTCG here?
**A.** The PBM binding z-score was 3.69.
